This is part of a sample that, as a whole, favours compounds with a hit. Of some 79,000 tested, about 15% had one in any assay. Unmarked numbers belong to inactive results. Active and inactive are the calls of the source. Cut-off read from the data, not from the text of the source: active = growth inhibition above about 70%; inactive = the rest.

Experiment [1] is described as follows: NCI Yeast Anticancer Drug Screen. Data for the rad50 strain (AID 155).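 Note: 0% = growth of vehicle-only cultures of the same strain.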 The conditions noted are these: S. cerevisiae rad50 strain growth inhibition; at 50.0 µM; stronger effect = higher value. Summed up:
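Compounds were tested on a yeast strain with an engineered DNA damage repair alteration; the reported value is growth inhibition normalised to vehicle treatment.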

Experiment [2] is described as follows: NCI Yeast Anticancer Drug Screen. Data for the mec2-1 strain (AID 157). The conditions noted are these: S. cerevisiae mec2-1 strain, at 50.0 µM, stronger effect = higher value. Summed up: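 Growth inhibition is read against vehicle-treated controls after compound exposure of the mec2-1 yeast strain, which is defective in DNA damage repair or cell cycle control.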
Experiment [3] in a line: NCI Yeast Anticancer Drug Screen. Data for the sgs1 mgt1 strain (AID 161).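 Note: 0% = growth of cultures given vehicle only.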 The settings on record: S. cerevisiae sgs1 mgt1 strain, at 50.0 µM, stronger effect = higher value. The method in brief: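 Growth of a repair-deficient yeast mutant was monitored after compound treatment and expressed as inhibition relative to vehicle-treated cultures.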
Experiment [4] is described as follows: NCI Yeast Anticancer Drug Screen. Data for the cln2 rad14 strain (AID 165).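 Note: 0% = growth equal to vehicle treated cultures.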 The settings on record: S. cerevisiae cln2 rad14 strain, at 50.0 µM, stronger effect = higher value. The method in brief: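 Growth inhibition, relative to vehicle-treated controls, is the read-out. The test organism is a yeast strain with defined genetic alterations, cln2 rad14.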
Experiment [5] is described as follows: NCI Yeast Anticancer Drug Screen. Data for the bub3 strain (AID 167). The conditions noted are these: S. cerevisiae bub3 mutant strain, at 50.0 µM, stronger effect = higher value. Summed up: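 Growth of a checkpoint-deficient yeast mutant is measured after compound exposure. Values represent inhibition relative to vehicle.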
Experiment [6] is described as follows: NCI Yeast Anticancer Drug Screen. Data for the mlh1 rad18 strain (AID 175). The conditions noted are these: S. cerevisiae mlh1 rad18 strain growth inhibition; at 50.0 µM; stronger effect = higher value. Summed up:
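Cells of a genetically altered yeast strain, deficient in DNA damage repair, were treated with compound. Their growth was then compared with that of vehicle-treated cultures to give inhibition.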

For `NC(=O)CC1CCCCC1`, the growth inhibition in experiment [1] is 8.3%; in experiment [2] it was -9%; in experiment [3], -7.05%; in experiment [4] it was 7.35%; in experiment [5] it was 17.2%; in experiment [6], -8.55%.
As to `C=CCOC(=O)C(C)OC(=O)OCC` (stereo unspecified), the growth inhibition is 9.2% in experiment [1]; 10.7% in experiment [2]; 6.85% in experiment [3]; 8.1% in experiment [4]; -2.1% in experiment [5]; 7.15% in experiment [6].
Take `CC(=O)OCC1COC(C2CC=CCC2C)O1` (stereo unspecified): the growth inhibition is -1.9% in experiment [1]; -8.9% in experiment [2]; -8.35% in experiment [3]; 4.05% in experiment [4]; 13.6% in experiment [5]; -7.6% in experiment [6].
With `C/C(=N/Nc1ccc([N+](=O)[O-])cc1[N+](=O)[O-])c1ccccc1`, the growth inhibition in experiment [1] is -4.25%; in experiment [2], -13.2%; in experiment [3], -12.7%; in experiment [4], -13.8%; in experiment [5], 1%; in experiment [6], -11%.
As for `CC1(C)C2CC(c3ccccc3)C1/C(=C/O)C2=O` (stereo unspecified), the growth inhibition is -16.9% in experiment [1]; -3.2% in experiment [2]; 2.8% in experiment [3]; 36.8% in experiment [4]; -3.85% in experiment [5]; -2.9% in experiment [6].
Turning to `Cc1cc(=O)n2nc(SCc3ccccc3)sc2n1`, the growth inhibition in experiment [1] is 11.3%; in experiment [2], 8.2%; in experiment [3], 28.9%; in experiment [4] it was 1.9%; in experiment [5], 3.5%; in experiment [6] it was -8.95%.
As for `Cc1cc(Br)ccc1C1=C(O)C(=O)NC1=O`, the growth inhibition is 5.55% in experiment [1]; -10.4% in experiment [2]; 10.7% in experiment [3]; -32.3% in experiment [4]; -1.7% in experiment [5]; -5.4% in experiment [6].
In the case of `O=C(/C=C/c1ccccc1)Oc1ccccc1`, the growth inhibition in experiment [1] was 3.45%; in experiment [2], 5.55%; in experiment [3], 1.5%; in experiment [4], -19.9%; in experiment [5], 23.8%; in experiment [6] it was -4.85%.
On to `OCC1OC(n2cc(I)c3c(Cl)ncnc32)C(O)C1O` (stereo unspecified), for which the growth inhibition in experiment [1] was 0.7%; in experiment [2] it was -15.4%; in experiment [3], -4.05%; in experiment [4] it was -36.8%; in experiment [5], 1.6%; in experiment [6], 3.95%.
With `O=C1c2cc3c(cc2C(=O)c2ncccc21)CCCC3`, the growth inhibition in experiment [1] is 64.7%; in experiment [2], 48.4%; in experiment [3], 62.1%; in experiment [4], 10.3%; in experiment [5], 71.1% (active); in experiment [6], 76.1% (active).
`O=C(O)C/C=C/CC(=O)O`: the growth inhibition in experiment [1] was -2.25%; in experiment [2], -13.5%; in experiment [3], -2.7%; in experiment [4] it was 4.45%; in experiment [5], 15.4%; in experiment [6], -3.15%.
For the compound `CSc1nc2c(c(O)c(C)c(=O)n2C2OC(COC(C)=O)C(OC(C)=O)C(OC(C)=O)C2OC(C)=O)c(=O)n1C` (stereo unspecified), the growth inhibition in experiment [1] is 10.1%; in experiment [2], -4.3%; in experiment [3], 62.8%; in experiment [4], 32.9%; in experiment [5] it was 34.7%; in experiment [6], 7.25%.
`NC(=O)CCCc1ccc2oc3ccccc3c2c1`: the growth inhibition in experiment [1] is 13.4%; in experiment [2], -4.05%; in experiment [3] it was 9.05%; in experiment [4], 6.55%; in experiment [5], 22.8%; in experiment [6], 35.4%.
On to `CCOC(=O)C(=O)N=Nc1nc2c(O)c3ccccc3c(O)c2s1`, for which the growth inhibition was 78.2% (active) in experiment [1]; 87.8% (active) in experiment [2]; 83% (active) in experiment [3]; 45.8% in experiment [4]; 89.2% (active) in experiment [5]; 58.5% in experiment [6].
`COc1ccc(-c2cc3cc(OC)c(OC)cc3c[n+]2C)cc1OC`: the growth inhibition was 28.3% in experiment [1]; 5.4% in experiment [2]; 5.6% in experiment [3]; 16.1% in experiment [4]; -2.3% in experiment [5]; -0.55% in experiment [6].
`C=C(C)CNCCN`: the growth inhibition in experiment [1] is 36.1%; in experiment [2], 22.1%; in experiment [3], 6.2%; in experiment [4], -0.6%; in experiment [5], 26.6%; in experiment [6], 16.3%.
Consider `C/C=C/C=N/SC(c1ccccc1)(c1ccccc1)c1ccccc1`, for which the growth inhibition in experiment [1] was 9.35%; in experiment [2], -7%; in experiment [3], -5.05%; in experiment [4], 4.45%; in experiment [5] it was -26.1%; in experiment [6] it was 13.6%.
Turning to `CC(=O)Nc1ccc(Sc2ccc(NC(C)=O)cc2O)c(O)c1`, the growth inhibition was 34.1% in experiment [1]; 17% in experiment [2]; 32% in experiment [3]; -31.4% in experiment [4]; 14.7% in experiment [5]; 41.9% in experiment [6].
For `C=C1C(=O)OC2C1C(=O)C/C(C)=C/CCC1(C)OC21` (stereo unspecified), the growth inhibition in experiment [1] is 35.6%; in experiment [2], 52%; in experiment [3], 63.2%; in experiment [4], 34%; in experiment [5], 66%; in experiment [6], 9.95%.
Consider `O=C(O)c1c(I)cc(I)c(O)c1I`, for which the growth inhibition was -1% in experiment [1]; -13.5% in experiment [2]; 1.75% in experiment [3]; 7.65% in experiment [4]; 10.9% in experiment [5]; -6.9% in experiment [6].
`O=c1[nH]c2cc([N+](=O)[O-])ccc2c2ccc(Cl)cc12`: the growth inhibition in experiment [1] was 57.4%; in experiment [2], 0%; in experiment [3], 4.85%; in experiment [4], 2.75%; in experiment [5], 6.5%; in experiment [6], 27.6%.

The values are drawn from PubChem BioAssay (NCI).
